# CHX counter: counter-screen for Shiga toxin inhibitors: cycloheximide protein synthesis inhibition. cell reporter, cycloheximide protein synthesis inhibition counterscreen. max response, %. 300,000 tested, 12% active; in the data active = max response mostly above about 13%, no sharp cut-off; inactive = mostly below about 14%; also: read at 38.3 µM for the half of the compounds with a filed dose; 0% is about no effect
# Pf growth 96h: inhibits malaria parasite growth, 96 h. 320,000 tested, 6.9% active. Potency, µM (series often up to 28.7 µM), for the others: at the highest dose activity change, negative = inhibition, usual class: inhibitors. P. falciparum luciferase reporter growth, 96 h. AID 504834; also: potency is read from the fitted curve at half-maximal effect; % is scaled to controls: 0 for no effect and ±100 for the full control effect
#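 Readout is luminescence from an integrated firefly luciferase in P. falciparum. Red cells, 2% hematocrit and 0.05% parasitemia final, were cultured with compound through two parasite generations (96 hours) at 37 C, 5% CO2.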
# Shiga inhibitor: blocks Shiga toxin action in Vero cells | 290,000 tested, 9.2% active | Vero cells, Shiga toxin protein synthesis inhibition reporter | AID 2315 | inhibition, % at 38.7 µM; in the data active = inhibition mostly above about 28%, no sharp cut-off; inactive = mostly below about 43%; also: 0% is about no effect
# AMA1-RON2 inh: AMA1-RON2 (P. falciparum) interaction inhibition; AlphaScreen AMA1-biotinylated RON2 peptide binding; Potency, µM (highest dose often 58.2 µM), inactives show top-dose activity change, negative = inhibition, hits mostly inhibitors; 360,000 tested, 0.2% active; AID 720542;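 also: potency is read from the fitted curve at half-maximal effect; 0% = vehicle wells and -100% = peptide control; nearly all actives have a fitted effect of over 45% in size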
#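 AMA1 (3D7) with his tag at 25 nM final met compounds first, then biotinylated RON2 peptide at 25 nM; detection used donor plus acceptor beads, 10 µg/mL apiece, read by AlphaScreen after 30 min at room temperature.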
# Pf growth 48h: P. falciparum growth inhibition at 48 hours (one generation). Potency, µM (top dose mostly 28.7 µM), for the others: at the highest dose activity change, negative = inhibition, most hits filed as inhibitors. 310,000 tested, 5.9% active. P. falciparum luciferase growth in erythrocytes, 48 h; also: potency is read from the fitted curve at half-maximal effect; % is scaled to controls: 0 for no effect and ±100 for the full control effect
#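 Here the parasites carry a stable luciferase gene and grow inside erythrocytes in Albumax-based RPMI medium with compound for one erythrocytic cycle. Activity is scored as loss of luminescent signal.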
# SARS PLpro yeast: blocks SARS-CoV papain-like protease in a yeast assay | S. cerevisiae expressing SARS-CoV PLpro, growth rescue | 330,000 tested, 0.19% active | Potency, µM (titrated, usually from 32.9 µM), inactives show at the top dose activity, positive = growth rescue, hits mostly activators | AID 485353; calls by dose curve; also: potency is read from the fitted curve at half-maximal effect; 0% is about no effect; nearly all actives have a fitted effect of over 55% in size
# * marks the source's active call; other numbers are inactive results; i = inactive; u = inconclusive; x = no result shown; + = active, no number; [ ] = remark or other dose. Compounds with a hit are over-represented: about 19% of the library has one in this group of screens. Unless noted, calls follow the shape of the dose curve; as a rule, active = well fitted curve in the direction sought with a large enough effect; inconclusive = small, poorly fitted or top-dose-only effect, or another doubt; inactive = no such curve, though single readings can be large; an effect the other way counts as inactive or inconclusive.
SMILES,CHX counter,Pf growth 96h,Shiga inhibitor,AMA1-RON2 inh,Pf growth 48h,SARS PLpro yeast
O=C(Oc1ccccc1)N1CCCC1,-3,50%,1,10%,40%,-1%
CC(C)(C)c1ccc(S(=O)(=O)NC(=O)C2(C)CCN2C(=O)Cc2ccccc2Cl)cc1 (stereo not drawn),x,x,x,-1%,x,x
CS(=O)(=O)Nc1ccccc1-c1ccc2nccn2c1,x,x,x,-5%,x,x
COc1ccc(-c2nnc(NC(=O)c3ccc(S(=O)(=O)N4CCCc5ccccc54)cc3)o2)cc1,1,u,-1,160%,12µM*,10%
CCC(C)c1ccccc1NC(=O)COC(=O)c1ccc(C)c(NC(=O)c2ccco2)c1 (stereo not drawn),1,x,22,3%,u,6%
Cc1ccc(S(=O)(=O)N2CCN(C(C(=O)Nc3ccc(F)cc3)c3ccccc3)CC2)cc1 (stereo not drawn),-3,u,-10,-3%[11.6 µM],u,24%
O=C(NC1CCCC1)C(c1ccc(O)cc1)N(CC1CCCO1)C(=O)C1COc2ccccc2O1 (stereo not drawn),-5,15%,10,2%,u,1%
COc1ccc(N)cc1NC(=O)CN1CCCC1,-5,0.12µM*,x,2%,6%,0%
O=C(CSC1=NCCS1)N1CCN(c2ccccc2)CC1,26*,110%,38*,10%,-3%,17%
O=C(Nc1cccc([N+](=O)[O-])c1)c1[nH]ncc1Cl,62*,362%,97*,26%,315%,-2%
O=C(Nc1cccc(NC(=O)c2cccs2)c1)c1ccc2c(c1)OCCO2,23*,3%,21*,-6%,64%,0%
CCSc1nnc(NC(NC(C)=O)(C(F)(F)F)C(F)(F)F)s1,-6,1%,-18,-8%,-4%,-10%
COc1ccc(CCNC(=O)CCCc2ccccc2)cc1,1,10µM*,x,4%,7%,-1%
CN1CCN(C(=O)/C=C/c2ccccc2)CC1,-4,90%,-6,6%,0%,-4%
COc1ccc(C2/C(=C(/O)c3ccc(C)cc3)C(=O)C(=O)N2CCCN2CCOCC2)cc1 (stereo not drawn),-2,u,x,14%,14%,1%
Cc1ccc(C)c(C(=O)CCC(=O)N2CCN(c3ncccn3)CC2)c1,36*,u,38*,1%,u,-1%
CCCCC1(CC(=O)OCC)C(=O)N(c2ccccc2)N(c2ccccc2)C1=O,-2,15µM*,-4,-1%,u,-18%
COC(=O)c1ccc(OC(=O)CN2C(=O)c3ccccc3C2=O)cc1,-1,u,8,4%,0%,0%
CC#CC(=O)Nc1cc2c(Nc3ccc(F)c(Cl)c3)ncnc2cn1,-3,x,-10,x,x,x
Cc1cc(C)n2nc(-c3ccc(Br)cc3)cc2n1,26*,16%,x,0%,157%,-4%
CCc1ccc(NC(=O)c2cc(-c3ccc(F)cc3)on2)cc1,3,-6%,31,-1%,21%,-1%
Cc1ccc2cccc(OC(=O)N3CCCC3)c2n1,-4,x,2,-3%,10%,4%
COc1cc(NC(=O)c2ccc(C(C)(C)C)cc2)c(OC)cc1NC(=O)CN1CCCCC1,20,-3%,20,-11%,6.6µM*,1%
Cn1ccnc1SCC(=O)c1cc2ccccc2o1,45*,2%,117*,-9%,66%,12%
CCOC(=O)CCNC(=O)CCc1nnc(CCCc2ccccc2)o1,29*,12%,96*,14%,14%,0%
SMILES,CHX counter,Pf growth 96h,Shiga inhibitor,AMA1-RON2 inh,Pf growth 48h,SARS PLpro yeast
Cc1cc(C(=O)Nc2ccccn2)no1,23*,15%,44*,0%,120%,1%
CC(C)OCCCNC(=O)c1ccc2c(c1)NC(=O)c1ccccc1S2,-3,2%,-1,8%,3.7µM*,2%
O=C(Cn1nnc2c(cnn2-c2ccc(F)cc2)c1=O)c1ccccc1F,9,34%,19,-8%,0%,-5%
CC1Cc2ccccc2N1CC(=O)c1c(N)n(Cc2ccccc2)c(=O)n(C)c1=O (stereo not drawn),0,9.3µM*,-17,u,8.3µM*,19%
O=C(Nc1ccc(NC(=O)c2ccco2)nc1)c1ccco1,11,21%,42,-2%,i,-5%
O=S(=O)(c1ccccc1)c1nc(-c2ccccc2)oc1N1CCCCC1,24*,12%,77*,6%,x,4%
COc1ccccc1CNC(=O)COC(=O)c1ccc(-n2cnnn2)cc1,x,20%,x,-5%,-7%,3%
CC1CCCN(C(=O)CCc2ccccc2)C1 (stereo not drawn),9.3*,41%,+,6%,38%,-20%
COc1ccc(OCC(=O)NC(=S)N2CCCc3ccccc32)cc1,35*,x,152*,u,u,4%
CCC(CC)c1nnc(NC(=O)C2=NNC(=O)CC2)s1,3,21%,16,45%,14%[5.75 µM],-2%
O=C(O)c1ccc2c(c1)C(=O)N(CCc1ccccc1)C2=O,2,u,x,-6%,-8%,4%
COc1ccc(-c2noc(CCC(=O)Nc3ccc4c(c3)OCCO4)n2)cc1,23*,0.59µM*,43*,6%,15%,15%
NC(N)=N/N=C/c1ccccc1Cl,2,10µM*,-7,-6%,12µM*,0%
CC(C)(C)c1ccc(C(=O)Cn2nc(C(=O)O)c3ccccc3c2=O)cc1,13,-11%,17,7%,-6%,0%
COc1cccc2[nH]c3c(N4CCN(Cc5ccc6c(c5)OCO6)CC4)ncnc3c12,0,10%,-16,x,u,1%
Cc1cccc(CSc2nnc(-c3ccccn3)n2N)c1,18*,u,36,-26%,33%,-8%
O=C(Nc1cccc(Cl)c1)c1ccc(F)c(S(=O)(=O)NCc2ccc3c(c2)OCO3)c1,21*,u,-1,12%,-7%,-15%
COc1ccc(N2CCN(C(=O)CSc3ccccc3)CC2)cc1,17,12%,32,0%,16%,x
COC(=O)[C@@]12CCCCN1[C@H](c1ccc(-c3ccc(OC)cc3)c(OC)c1)[C@@H]1C(=O)N(C)C(=O)[C@@H]12,x,7.4µM*,x,4%,9.3µM*,-5%
Cn1c(NC(=O)CCc2ccccc2)cc(=O)n(C)c1=O,43*,70%,70*,0%,x,-4%
CCn1c(SCC(=O)c2ccc3ccccc3c2)nnc1-c1ccco1,3,x,2,-13%,u,-6%
CC1CC(C)CN(S(=O)(=O)CCNC(=O)c2ccc3c(c2)OCO3)C1 (stereo not drawn),x,10%,x,2%,5%,2%

# Screening results as filed in PubChem.
